{
  "source": "PubChem BioAssay (NCATS)",
  "note": "Records with an inconclusive call do not appear. The source made the active and inactive calls. Calls follow the shape of the dose curve; as a rule, active = well fitted curve in the direction sought with a large enough effect; inconclusive = small, poorly fitted or top-dose-only effect, or another doubt; inactive = no such curve, though single readings can be large; an effect the other way counts as inactive or inconclusive. Where a SMILES comes first, the peptide text is derived from it. Bridges are numbered along the chain shown (N, C = ends). [ ]: non-standard residue; d: D form. NMeY = CN[CH](Cc1ccc(O)cc1)C(=O)O",
  "data": [
    {"tested_on": "Nanoluciferase (engineered Oplophorus gracilirostris luciferase)", "test": "Primary Nanoluciferase (NLuc) qHTS assay for identification of artifact compounds. (AID 1845222);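 also: 0% = DMSO and -100% = no enzyme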", "details": "NLuc-conditioned medium, Nano-Glo luminescence, 5 min; series mostly up to 54.1 µM; activity, negative = inhibition: at the top concentration", "in_short": "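Concentration-response data were obtained by luminescence after 5 min with Nano-Glo substrate at 1:100. The enzyme was diluted S16 NLuc-expressing cell medium, preincubated with compound for 15 min at RT. Curves were fitted with a 4-parameter Hill model.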", "values": [
      {"compound": "CC(Nc1ncnc2nc[nH]c12)c1cc2cccc(Cl)c2c(=O)n1-c1ccccc1", "note": "(stereo unspecified)", "activity, negative = inhibition": "-23.7% (inactive)"},
      {"compound": "CC(C)(O)C1CCC(C)(C2CCC3(C)C4CCC5C(C)(C(=O)OC6OC(CO)C(O)C(O)C6O)C(O)CC(O)C56CC46CCC23C)O1", "note": "(stereo unspecified)", "activity, negative = inhibition": "-0.659% [at 25.7 µM] (inactive)"},
      {"compound": "CC(C)C(N)C(=O)OCCOCn1cnc2c(=O)[nH]c(N)nc21", "note": "(stereo unspecified)", "activity, negative = inhibition": "-0.555% (inactive)"}
    ]},
    {"tested_on": "not listed separately", "test": "Primary redox qHTS assay for identification of artifact compounds. (AID 1845223);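 also: 0% = DMSO and 100% = reference compound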", "details": "Amplex Red/HRP redox cycling with DTT, fluorescence; series mostly up to 53.8 µM; redox activity (% of DA3003): at the top concentration", "in_short": "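Redox-cycling detection via DTT (250 uM final) oxidation coupled to Amplex Red (25 uM)/HRP (250 mU/mL) in HBSS. 15 min preincubation plus 30 min after DTT, room temperature. Ex/Em 525/598 nm; 4-parameter Hill fit against DMSO and 10 uM DA3003.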", "values": [
      {"compound": "COC(C(=O)N1Cc2[nH]nc(NC(=O)c3ccc(N4CCN(C)CC4)cc3)c2C1)c1ccccc1", "note": "(stereo unspecified)", "redox activity (% of DA3003)": "3.98% (inactive)"},
      {"compound": "CC1OC(O[C@H]2CC[C@@]3(C)C(CC[C@]4(C)C3CC=C3C5CC(C)(C)CC[C@]5(C(=O)OC5OC(CO)C(OC6OC(COC7OCC(O)C(O)C7O)C(O)C(O)C6O)C(O)C5O)CC[C@]34C)C2(C)C)C(O)C(O)C1OC1OCC(OC2OCC(O)C(O)C2O)C(O)C1O", "note": "(stereo partly specified)", "redox activity (% of DA3003)": "16.2% [at 11.5 µM] (inactive)"},
      {"compound": "COc1ccc(CNC(=O)c2cc(-c3cncc(C)c3)ncc2-c2nccs2)nc1OC", "redox activity (% of DA3003)": "-5.28% (inactive)"},
      {"compound": "CC(=O)SCC(=O)c1ccc(NS(=O)(=O)c2ccc(OCCCN(C)C)cc2)nc1", "redox activity (% of DA3003)": "5.3% (inactive)"},
      {"compound": "N=c1nc2n(cc1F)C1OC(CO)C(O)C1O2", "note": "(stereo unspecified)", "redox activity (% of DA3003)": "-2.56% (inactive)"},
      {"compound": "Cc1ccc(C(=O)N(CCCN)C(c2nc3cc(Cl)ccc3c(=O)n2Cc2ccccc2)C(C)C)cc1", "note": "(stereo unspecified)", "redox activity (% of DA3003)": "2.77% (inactive)"},
      {"compound": "OC[C@H]1O[C@@H](OCCc2ccccc2)[C@H](O[C@@H]2OC[C@](O)(CO)[C@H]2O)[C@@H](O)[C@@H]1O", "redox activity (% of DA3003)": "-0.326% [at 25.6 µM] (inactive)"},
      {"compound": "Cc1ccc(NC(=O)c2ccc(CN3CC[C@H](N(C)C)C3)c(C(F)(F)F)c2)cc1Nc1nccc(-c2cncnc2)n1", "redox activity (% of DA3003)": "10.4% [at 25.6 µM] (inactive)"},
      {"compound": "COc1cc(O)c([C@@H](CC(=O)N2CC(C)CC(C)C2)c2ccc3c(c2)OCO3)c(OC)c1", "note": "(stereo partly specified)", "redox activity (% of DA3003)": "5.19% (inactive)"},
      {"compound": "O=C(Nc1ccc(S(=O)(=O)Nc2nccs2)cc1)C(c1ccccc1)c1ccccc1", "redox activity (% of DA3003)": "7.82% (inactive)"},
      {"compound": "CC1CCN(C(=O)CC#N)CC1N(C)c1ncnc2[nH]ccc12", "note": "(stereo unspecified)", "redox activity (% of DA3003)": "-10.4% (inactive)"},
      {"compound": "CN(C)C(=O)NC1CCC(CCN2CCN(c3cccc(Cl)c3Cl)CC2)CC1", "note": "(stereo unspecified)", "redox activity (% of DA3003)": "-4.67% [at 11.5 µM] (inactive)"},
      {"compound": "CCC(C)C1NC(=O)C2CCCN2C(=O)C(NC(C)=O)C(C)OC(=O)C(Cc2ccc(OC)cc2)N(C)C(=O)C2CCCN2C(=O)C(C(C)C)NC1=O", "note": "(stereo unspecified) (Ac-TPIVP[NMeY](Me); ester 1-C; configuration not given here)", "redox activity (% of DA3003)": "11% [at 25.6 µM] (inactive)"},
      {"compound": "CC(C)(F)C[C@@H](N[C@@H](c1ccc(-c2ccc(S(C)(=O)=O)cc2)cc1)C(F)(F)F)C(=O)NC1(C#N)CC1", "redox activity (% of DA3003)": "1.66% (inactive)"},
      {"compound": "C[C@@H]1CCC2C(C)(C)[C@H](O)CC[C@]2(C)[C@@]12Cc1c(O)cc3c(c1O2)CN([C@@H](CCC(=O)O)C(=O)O)C3=O", "note": "(stereo partly specified)", "redox activity (% of DA3003)": "10.7% [at 25.6 µM] (inactive)"},
      {"compound": "C=C[C@]1(C)C=C2CCC3C(C)(CCC[C@@]3(C)C(=O)O)C2CC1", "note": "(stereo partly specified)", "redox activity (% of DA3003)": "7.1% (inactive)"},
      {"compound": "CC(=O)N[C@@H](CCCCN)C(=O)N(C)[C@@H](CC(C)C)C(=O)N[C@H](C(=O)N(C)[C@@H](Cc1ccccc1)C(=O)N[C@H](Cc1ccccc1)C(N)=O)C(C)C", "redox activity (% of DA3003)": "-1.23% [at 6.41 µM] (inactive)"},
      {"compound": "CC(NC(=O)CCc1nc2ccccc2c(=O)[nH]1)c1ccccc1", "note": "(stereo unspecified)", "redox activity (% of DA3003)": "-5.73% (inactive)"},
      {"compound": "COC1=CC(=O)CC(C)C12Oc1cc(OC)cc(O)c1C2=O", "note": "(stereo unspecified)", "redox activity (% of DA3003)": "-6.81% (inactive)"},
      {"compound": "CC(=O)OC12COC1CC(O)C1(C)C(=O)C(O)C3=C(C)C(OC(=O)C(O)C(NC(=O)OC(C)(C)C)c4ccccc4)CC(O)(C(OC(=O)c4ccccc4)C21)C3(C)C", "note": "(stereo unspecified)", "redox activity (% of DA3003)": "2.26% (inactive)"},
      {"compound": "O=C1OCC(c2ccccc2)=C1Cc1ccccc1", "redox activity (% of DA3003)": "-18.3% (inactive)"},
      {"compound": "CC(NC(=O)C(O)C(C)C)C(=O)NC1C(=O)N(C)CCc2ccccc21", "note": "(stereo unspecified)", "redox activity (% of DA3003)": "-6.96% (inactive)"},
      {"compound": "OC[C@H]1O[C@@H](Oc2ccccc2)[C@H](O)[C@@H](O)[C@@H]1O", "redox activity (% of DA3003)": "-9.07% (inactive)"},
      {"compound": "CS(=O)(=O)N1CCC(NC(=O)c2[nH]ncc2NC(=O)c2c(Cl)cccc2Cl)CC1", "redox activity (% of DA3003)": "-2.75% (inactive)"},
      {"compound": "CC1(C)CC[C@]2(C(=O)O[C@@H]3O[C@H](CO)[C@@H](O)[C@H](O)[C@H]3O)CC[C@]3(C)C(=CCC4[C@@]5(C)CC[C@H](O[C@@H]6O[C@H](C(=O)O)[C@@H](O)[C@H](O)[C@H]6O)[C@@](C)(CO)C5CC[C@]43C)C2C1", "note": "(stereo partly specified)", "redox activity (% of DA3003)": "15.6% [at 11.5 µM] (inactive)"},
      {"compound": "CC(O)CO[C@@H]1O[C@H](CO)[C@@H](O)[C@H](O)[C@H]1O", "note": "(stereo partly specified)", "redox activity (% of DA3003)": "-15.7% (inactive)"},
      {"compound": "C/C1=C\\CC[C@H](C)CCO[C@@H]2O[C@H](CO[C@@H]3OC[C@](O)(COC1=O)[C@H]3O)[C@@H](O)[C@H](O)[C@H]2O", "redox activity (% of DA3003)": "-0.814% [at 25.6 µM] (inactive)"},
      {"compound": "O=C(CCc1nnc2n(Cc3ccc(Cl)cc3)c(=O)c3ccccc3n12)NCCC1=CCCCC1", "redox activity (% of DA3003)": "-7.21% (inactive)"}
    ]}
  ]
}
